Screens deposited in PubChem BioAssay by National Center for Advancing Translational Sciences (NCATS).
DT40 TDP1 CPT – growth inhibition of DT40 Tdp1-/-;hTDP1 cells with camptothecin (screen for TDP1 inhibitors); chicken DT40 Tdp1-/-;hTDP1 cells + 20 nM CPT, ATP luminescence, 48 h; Potency, µM (highest dose often 46.2 µM), for the others: top-dose activity change, negative = growth inhibition, most hits filed as inhibitors; 420,000 tested, 12% active; AID 686979; also: potency is read from the fitted curve at half-maximal effect; nearly all actives have a fitted effect of over 55% in size
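Chicken DT40 Tdp1-/- cells stably complemented with human TDP1 were seeded at 400 cells/well in medium containing 20 nM camptothecin, exposed to pin-transferred compounds, and grown at 37 °C for at least 48 hr. Viability was read as ATP luminescence.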
RORg inh – ROR gamma (mouse) transcription inhibition; P51450; 310,000 tested, 5.4% active; Drosophila S2 Gal4-RORgamma UAS-luciferase reporter, 20 h; Potency, µM (titrated, usually from 53.6 µM), inactives show at the highest dose activity change, negative = inhibition, usual class: inhibitors; also: potency is read from the fitted curve at half-maximal effect; nearly all actives have a fitted effect of over 60% in size
Target sequence (P51450 whole entry, looked up, the tested form may be a part): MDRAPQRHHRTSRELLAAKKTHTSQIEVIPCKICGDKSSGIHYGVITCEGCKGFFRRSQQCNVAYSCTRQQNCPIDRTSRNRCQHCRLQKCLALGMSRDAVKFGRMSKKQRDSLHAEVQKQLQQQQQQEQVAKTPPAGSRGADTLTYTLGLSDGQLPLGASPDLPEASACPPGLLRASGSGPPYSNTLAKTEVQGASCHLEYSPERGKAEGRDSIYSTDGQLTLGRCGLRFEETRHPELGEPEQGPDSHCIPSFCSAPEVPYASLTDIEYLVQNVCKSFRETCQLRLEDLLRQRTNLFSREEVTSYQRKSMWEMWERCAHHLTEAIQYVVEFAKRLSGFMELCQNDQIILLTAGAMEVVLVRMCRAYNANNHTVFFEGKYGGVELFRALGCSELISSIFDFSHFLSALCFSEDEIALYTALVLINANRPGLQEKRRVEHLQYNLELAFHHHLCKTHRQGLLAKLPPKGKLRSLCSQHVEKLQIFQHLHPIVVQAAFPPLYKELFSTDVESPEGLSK
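Compounds are pin-transferred onto Drosophila Schneider cells expressing a copper-inducible Gal4–ROR gamma transactivation domain fusion. After 1 hr, copper sulfate is added to 700 uM final; luciferase is read 20 hr later.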
ELG1 DNA repair – blocks ELG1-dependent DNA repair in HEK293T cells; HEK293T ELG1-luciferase reporter, luminescence, 16 h; DNA damage induced by 5-fluorouridine; Potency, µM (doses to about 46.1 µM), for inactives: top-dose activity change, negative = inhibition, usual class: inhibitors; 330,000 tested, 2.3% active; also: potency is read from the fitted curve at half-maximal effect; nearly all actives have a fitted effect of over 55% in size
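Luminescence from the luciferase reporter, measured 30 min after ONE-Glo reagent at room temperature, was the read-out. Beforehand, 2,000 cells per well were exposed for 16 hr at 37 °C to 5-fluorouridine together with compound or vehicle.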
IL1B secr inh – blocks inflammasome-driven IL-1 beta release. THP-1 LPS/ATP IL-1B secretion, AlphaLISA, 16 h; active compounds read low. AID 743279. 360,000 tested, 4.7% active. activity change, % at 57.5 µM; in the data active = activity change below about -50%; inconclusive = mostly about -30% to -49%
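Secreted IL-1B measured by AlphaLISA bead assay after 16 h compound exposure of THP-1 cells; compounds (final up to 57.5 uM) added 1 h before LPS (250 ng/mL) and ATP (1.25 mM) stimulation; lower signal means less secretion.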
DT40 TDP1 no CPT – qHTS for Inhibitors of human tyrosyl-DNA phosphodiesterase 1 (TDP1): qHTS in cells in absence of CPT. DT40 Tdp1-/- hTDP1 cells, no CPT, ATP luminescence, 48 h. Potency, µM (top dose mostly 46.2 µM), without a hit: at the top dose activity change, negative = growth inhibition, most hits filed as inhibitors. 420,000 tested, 15% active; also: potency is read from the fitted curve at half-maximal effect; nearly all actives have a fitted effect of over 55% in size
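Readout: luminescence from CellTiter-Glo after 30 min in the dark at RT. Cells: DT40 Tdp1-/- with stable hTDP1, 400/well. Exposure: compounds alone, ≥48 hr, 37 °C.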
Gal4-VP16 FLuc – counter-screen for ROR gamma inhibitors: Gal4-VP16 reporter; Drosophila S2 Gal4-VP16 UAS-luciferase, luminescence, 20 h; Potency, µM (series often up to 53.6 µM), inactives show top-dose activity, negative = inhibition, actives largely listed as inhibitors; 310,000 tested, 3.5% active;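 also: Gal4-VP16 expression switched on by copper sulfate through the metallothionein promoter; potency is read from the fitted curve at half-maximal effect; nearly all actives have a fitted effect of over 50% in size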
Starred values were filed as active, the others as inactive; ? = inconclusive; · = no result given; [ ] = another dose, or the depositor's remark. Most compounds without a hit are left out; they make up all but 21% or so of the library. Unless noted, calls follow the shape of the dose curve; as a rule, active = well fitted curve in the direction sought with a large enough effect; inconclusive = small, poorly fitted or top-dose-only effect, or another doubt; inactive = no such curve, though single readings can be large; an effect the other way counts as inactive or inconclusive. % is scaled to controls: 0 for no effect and ±100 for the full control effect.

SMILES	DT40 TDP1 CPT	RORg inh	ELG1 DNA repair	IL1B secr inh	DT40 TDP1 no CPT	Gal4-VP16 FLuc
Cc1ccc(CNC(=O)c2cc(-c3ccc(C)cc3)nc3n[nH]c(-c4cccc([N+](=O)[O-])c4)c23)cc1	11.6µM*	·	·	·	?	·
CCOC(=O)COc1ccccc1/C=N/Nc1nnc2c3ccccc3n(C)c2n1	-2.3%	·	·	·	?	·
CNc1nc(C)nc(-n2nc(C)cc2C)n1	-9.0%	6.31µM*	?	-1.3	-3.7%	?
CCc1nc2ccc(C(=O)NCCN(C)C)cn2c1N(CC)CCOC	-1.4%	·	·	-7.7	16.2%	·
COc1ccc(NC(=S)Nc2ccc(S(N)(=O)=O)cc2)c(OC)c1	18.5%	-26.4%	-3.2%	0.0	-0.1%	0.8%
COc1ccc(CN(C)C(=O)c2cc(-c3ccc(OC)c(OC)c3)nc3ccccc23)c(OC)c1	16.4µM*	14.1%	2.3%	-3.2	18.4µM*	-3.3%
CCCn1nc(NC(=O)C2CCCO2)c2cc3cccc(C)c3nc21 (stereo unspecified)	-26.3%	4.7%	-16.2%	-1.1	14.6µM*	-10.7%
Cc1cc2cc(CN(Cc3ccc4c(c3)OCO4)C(=O)c3cnccn3)c3nnnn3c2cc1C	?	17.3%	16.4µM*	0.0	?	11.0%
CCOc1ccc(-c2nc(CS(=O)(=O)CC(=O)NCc3ccc(F)cc3)c(C)o2)cc1	-4.5%	-28.3%	-17.0%	-29.0	-23.0%	-7.8%
COc1ccc(OC)c(CN2CCOc3ccc(C(O)c4cccnc4)cc3C2)c1 (stereo unspecified)	10.3%[9.04 µM]	·	·	·	-29.4%	·
O=C(NCc1cccs1)c1ccccc1[N+](=O)[O-]	5.3%	-3.0%	0.6%	10.0	4.3%	-2.9%
COc1ccc(NC(=O)CCc2c(C)nc3c(-c4ccc(F)cc4)c(C)nn3c2C)c(OC)c1	23.1µM*	·	·	·	20.6µM*	·
COc1ccc(N2CCN(C(=O)c3cn(C4CCCC4)c(=O)c4c3c3ccccc3n4C)CC2)cc1	16.4µM*	-11.7%	?	-14.1	16.4µM*	-17.7%
COc1ccc(NC(=O)C23CC4CC(C2)CC(n2cnc(Br)n2)(C4)C3)c(OC)c1	?	5.62µM*	0.0%	30.6	?	-41.1%
Fc1cccc(Cc2c(-c3ccccc3)nc3c(Cl)cc(C(F)(F)F)cn23)c1	?	·	·	11.2	?	·
Cc1c(C(=O)Nc2ccc(F)c(F)c2)oc2ccc(S(=O)(=O)N3CCC4(CC3)OCCO4)cc12	13µM*	·	·	·	11.6µM*	·
Cc1ccc(-c2csc(NC(=O)c3c(C)noc3C)n2)cc1C	18.4µM*	·	8.9%	-16.7	13µM*	·
CC(=O)c1ccc(OC2(C)CCN(Cc3cccn3-c3nccs3)C2)cc1 (stereo unspecified)	?	·	·	-6.2	?	·
O=C(NC(NC(=S)Nc1ccc(F)c([N+](=O)[O-])c1)C(Cl)(Cl)Cl)C(c1ccccc1)c1ccccc1 (stereo unspecified)	·	3.98µM*	·	·	·	5.01µM*
CN(C(=O)COc1ccccc1)c1ccc([N+](=O)[O-])cc1	-9.8%	·	·	-23.9	-14.0%	·
COc1ccc(-c2csc(N(CCCN(C)C)C(=O)c3ccccc3C)n2)cc1	3.66µM*	?	?	-76.0*	4.61µM*	-18.2%
